Results: the supplement of paper PMC3334620
In all, about 33,000 sequences were measured (“E-score (-0.5 to 0.5)”: median about -0.016, highest 2% from about 0.32 on). The list comes from a sample in which the highest values are over-represented; it also holds similar and randomly drawn sequences.

The sequences below were run against T1, Stp1 (UniProt B3LFK1) (assay: PBM E-score (8-mer binding enrichment) (E-score (-0.5 to 0.5)); higher = stronger / more preferred TF binding). Conditions: protein concentration: 200 nM; construct: GST-full length.
T1 sequence: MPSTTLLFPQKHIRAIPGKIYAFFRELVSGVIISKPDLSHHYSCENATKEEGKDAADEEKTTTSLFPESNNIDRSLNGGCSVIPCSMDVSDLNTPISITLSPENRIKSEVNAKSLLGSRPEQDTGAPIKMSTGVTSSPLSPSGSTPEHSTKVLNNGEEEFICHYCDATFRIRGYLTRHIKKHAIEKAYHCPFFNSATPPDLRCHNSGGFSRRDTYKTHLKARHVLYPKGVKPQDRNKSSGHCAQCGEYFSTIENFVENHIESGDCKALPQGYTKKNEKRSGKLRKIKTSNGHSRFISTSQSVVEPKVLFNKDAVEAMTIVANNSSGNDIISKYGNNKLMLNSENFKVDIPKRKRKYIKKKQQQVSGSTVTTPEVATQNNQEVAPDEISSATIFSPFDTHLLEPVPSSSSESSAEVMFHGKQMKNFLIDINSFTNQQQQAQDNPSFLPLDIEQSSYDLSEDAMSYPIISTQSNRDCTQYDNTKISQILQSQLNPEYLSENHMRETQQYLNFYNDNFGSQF
Protocol: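 Universal 'all 10-mer' protein binding microarrays (Agilent AMADID 015681) probed with GST-tagged S. cerevisiae TFs (full-length or DBD) made by in vitro transcription/translation (PURExpress), about 100-200 nM. Bound TF was detected with fluorescent anti-GST. Each ungapped 8-mer (which stands for itself and its reverse complement) is scored by the PBM enrichment score (E-score), a modified Wilcoxon-Mann-Whitney statistic from -0.5 to +0.5, computed with the Universal PBM Analysis Suite. Scale: above 0.35 generally sequence-specific binding.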

Sequence | PBM E-score
CAGCGCCA | 0.0346
AGCACCGA | 0.0493
AAGCCGCA | 0.386
AACGCGCT | 0.0273
AGGCGCCC | 0.232
CGCCCTGA | 0.0616
ATACGCCC | -0.157
ATAGTGAG | -0.0378
ACTCCGCG | 0.068
ACTAACAT | 0.0936
GAAGGCAC | 0.368
ACTGGACG | -0.112
AGGCGACT | 0.0881
ATTGATTC | 0.265
CGGCAACA | 0.368
CTCTGGTA | -0.177
ACGCGGTA | 0.0505
AGAACGGC | 0.387
CTCGGCTC | 0.029
AGCCTTAC | -0.022
CTTTTTGC | 0.0819
CTCAATTC | 0.0345
AAGCCGCC | 0.177
CCTACTGC | 0.107
AAGAGCGA | -0.231

Sequence | PBM E-score
AACCTCTA | -0.104
CCCGTTGA | -0.0684
AGTCGATC | -0.128
CATGCGGC | 0.459
CTGAGCGC | 0.0168
GAGCCATA | 0.0155
ACTGCGGG | -0.153
CCCGGCGA | -0.0779
CGAGCGGC | 0.416
AAGGCATT | 0.322
AGCTCATC | -0.307
AGCGAACT | 0.00922
CGAGGGCG | -0.052
ACGCACGA | 0.237
ATGCGGAG | -0.0518
AAACGGCG | 0.481
CGCGCGCA | 0.272
GATCTTCA | -0.025
GCCGTCTA | 0.429
CTCTACCA | -0.0433
ACGGCTAC | 0.407
AGTGCAGG | -0.0709
AAGCTAAG | -0.136
CACCGCTC | -0.0467
GGCGCGCA | 0.318

Sequence | PBM E-score
ACCGGCGT | 0.0951
CGTAATAC | 0.186
CAGTCTGG | -0.218
CACTAGTG | 0.056
GTTCTGTA | 0.0215
ACTGCGGA | 0.0949
CGCTTACA | 0.0771
GCCGTTCA | 0.441
AGTGCGGA | 0.224
TCCGTAAA | 0.0695
ACTGGTCA | -0.105
CCGAACGA | -0.0055
AGACGCGC | 0.0493
AAAAGCCC | -0.145
AATTTGCA | -0.0371
TCCGTTCA | 0.0192
AGCGCCCG | -0.00709
GAACGGCA | 0.468
CAGACGGA | 0.0941
CCCACGGC | 0.417
ACGCCTCA | 0.313
CAAGGCGC | 0.4
AGTTATCG | 0.106
CTCAGTCC | -0.195
CTGCCGTC | 0.299

Sequence | PBM E-score
AGAACATA | 0.00125
CGTGCCGC | 0.475
CCCGCCGA | -0.0885
CCACGCCA | 0.0283
ACGCCTAC | -0.0656
AAAAAGTG | 0.204
GCACGGAC | 0.28
AAACGGCA | 0.467
CGTAAGGC | 0.358
TAGGGGAA | -0.171
ATGCTTGC | -0.24
GACGGCTC | 0.307
AAAAGGCT | 0.0632
AAAGGACC | 0.0732
TGGCAAAA | 0.292
CCCGTTTA | 0.185
CAGTCGGG | -0.14
ACTATTCC | 0.0191
GAAGGTAC | -0.11
GCAGTGCA | -0.0796
ACGTTTAT | 0.0901
GTGTGTTA | 0.029
AAGGCGAC | 0.224
GGGCTCTA | -0.0132
ACTGCGGC | 0.381

Sequence | PBM E-score
CCGTATCC | 0.316
CGCGGAGA | 0.109
GGGGCGTA | -0.174
AAGGCGGT | 0.105
ATAGTTCG | 0.0223
CCGCGGTC | -0.0134
CATAATGC | 0.0509
ACCACTTC | -0.242
AGGTGGCC | -0.294
CGGTATGC | -0.0255
CGGCAAAA | 0.357
ACGAGCCA | -0.0521
CTTGATAC | 0.113
GCCGTGCC | 0.487
ACACACGA | 0.135
CCGCTCTC | -0.0569
AAAAGAAT | 0.322
GGGCAGCA | -0.122
GGAAGGAA | -0.0797
CCCGCGGG | 0.104
AATCATTC | 0.146
AAATGTCT | -0.057
AAAGTGCC | 0.201
CCTACGGC | 0.39
CAAGGCCG | 0.103

Sequence | PBM E-score
CTGGAGGC | -0.0215
AGGCAATA | 0.227
CGAACGTA | -0.0114
CGGCACGC | 0.437
AGGATATG | 0.0335
GAGGGTAA | -0.0792
GAGATATC | 0.0576
CAAAGCCG | 0.316
CAGGCGCA | -0.031
CGGCGCAG | 0.428
AGAGGCAA | 0.0357
CGCGGCTC | 0.464
AACTCAGA | 0.183
TACTAGGA | -0.15
CCTCCTCG | -0.21
CCCGTACA | -0.0395
AGCGAGGC | 0.197
ATTGCGCA | -0.0299
CTAGAAAA | -0.0127
CCCAGTCG | -0.267
AAAAACGC | 0.125
GACGGAAC | -0.0397
AGCTACCG | -0.16
AGACGGCG | 0.463
GAACGCCA | 0.0737

Sequence | PBM E-score
ATGCGGCC | 0.331
AACCGCCA | -0.153
CAACGGAG | -0.0687
GTGCCTAA | 0.184
GATTAGGC | 0.02
ACCTTTCC | -0.194
AACGGCCA | 0.214
GGCACCGA | 0.356
CCACCTAG | -0.373
GGCACAAA | 0.374
CCCGGCGG | -0.317
CATGCCCA | -0.249
GCTTTGGA | 0.103
AGGCCGCG | 0.244
AGGGCGAT | 0.0677
CGACAGCC | -0.0511
AGTCTTCC | -0.0735
AGGCCAGA | -0.103
TTCAACAA | 0.167
AGGCAACA | 0.143
ACGGCGTA | 0.448
AAGTGACG | -0.00161
